Compound activity: PubChem BioAssay, The Scripps Research Institute Molecular Screening Center
TbREL1 inh = TbREL1 inhibition, primary screen | 0.49% of 89,000 active | inhibition, % at 9.66 µM | TbREL1 RNA ligation, FRET fluorescence | P86926;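 active = inhibition above the mean inhibition across all screened compounds plus 3 SD, cut at about 11% in these data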;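 also: 0% = plate median of test wells and 100% = NSC42067 control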
Target sequence (P86926 whole entry, looked up): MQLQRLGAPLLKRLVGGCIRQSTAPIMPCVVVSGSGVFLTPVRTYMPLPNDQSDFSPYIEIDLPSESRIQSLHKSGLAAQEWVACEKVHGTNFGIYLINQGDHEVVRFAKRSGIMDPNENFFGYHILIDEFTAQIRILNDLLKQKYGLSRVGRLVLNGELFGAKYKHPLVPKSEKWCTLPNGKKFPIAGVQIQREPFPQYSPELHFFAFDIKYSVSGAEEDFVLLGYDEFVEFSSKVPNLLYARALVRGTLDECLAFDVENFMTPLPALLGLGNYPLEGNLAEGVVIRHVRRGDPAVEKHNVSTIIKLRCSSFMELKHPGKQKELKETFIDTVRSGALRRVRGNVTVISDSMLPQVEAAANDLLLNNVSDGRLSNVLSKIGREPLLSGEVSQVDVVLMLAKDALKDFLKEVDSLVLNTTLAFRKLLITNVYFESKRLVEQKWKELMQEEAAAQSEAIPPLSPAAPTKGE
TbREL1 confirm = TbREL1 inhibition, confirmation; shares compounds with TbREL1 inh; TbREL1 RNA ligation, FRET fluorescence; inhibition, % at 9.66 µM; 37% of 390 active;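 active = mean inhibition across replicates above a set limit taken from the earlier primary screen, cut at about 11% in these data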;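 also: 0% = REL1 with substrate and DMSO and 100% = REL1 plus control inhibitor NSC42067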
* hit, by the source's call. This is one part of a sample in which hits are shown more often than they occur.

SMILES	TbREL1 inh	others
CC(NCC(O)COc1ccc2ccccc2c1)c1ccccc1 (stereo not given)	14*	TbREL1 confirm=14*
O=C(c1ccoc1)N1CCN(c2cc(-c3ccco3)nc3cc(-c4ccco4)nn23)CC1	6
COc1ccccc1C(=O)n1ccc2ccc(-c3ccc4ccn(Cc5ccccc5)c4c3)cc21	9
CC(C)C[C@H](NC(=O)c1nc[nH]c1C(=O)N[C@@H](CC(C)C)C(=O)OCc1ccccc1)C(=O)OCc1ccccc1	2
CCCOC(=O)c1ccc(O)c(OC)c1	-4
CCCC(NCC(O)COc1ccc(-c2ccccc2)cc1)c1ccccc1 (stereo not given)	1
Cc1[nH]c2ccccc2c1CC(=O)Nc1ccc(Nc2cccnc2)c(-c2ccc(OC(F)(F)F)cc2)c1	-1
CC(=O)c1cc(-c2ccccc2)n(CC(=O)NCc2ccccc2Cl)c1C	-3
COc1ccc(OC)c(NC(=O)O[C@@H]2CC[C@@]34CCCN3C(=O)CCC[C@H]4C2)c1	-1
COC(=O)C1=C(C)N(Cc2cccc(C(F)(F)F)c2)C(=NCc2ccccc2C(F)(F)F)NC1c1cccc(F)c1 (stereo not given)	15*	TbREL1 confirm=22*
NC(Cc1ccc(C(F)(F)F)cc1)c1csc(NC(=O)Nc2ccccc2Cl)n1 (stereo not given)	5
COc1cccc(C(=O)NCCCNC(=O)c2ccco2)c1	5
O=C(c1ccc([N+](=O)[O-])cc1)N1CCN(C(=O)c2cccnc2)CC1	-2
Clc1ccc(-n2c(SCc3cccc4ccccc34)nnc2-c2ccco2)cc1	0
CN(C)c1ccc(C(=O)NC2CCCCN(Cc3ccc(Cl)cc3)C2=O)cc1 (stereo not given)	-9
CC(=O)Nc1ccc(OCC(O)CNC2CCCC2)cc1 (stereo not given)	0
O=C(Nc1cccc(Cl)c1)O[C@@H]1CC[C@@]23CCCN2C(=O)CCC[C@H]3C1	-3
O=S1(=O)c2c(cccc2N2CCC[C@H]2CO)O[C@@H]2CCN1C2	1
COCCN(C(=O)/C=C/c1ccccc1)c1c(N)n(Cc2ccccc2)c(=O)[nH]c1=O	2
C=C1CCC2C(C)(C)CCC[C@]2(C)[C@H]1CC1=C(O)C(=O)C(CO)=CC1=O (stereo not given in full)	-2
COC(=O)c1ccccc1-c1c2ccc(=N)cc-2oc2cc(N)ccc12	-167
O=C(Nc1cccc(Cl)c1)NC1CCCCC1	6
Cc1ccc(OCCN2CCN(C)CC2)c([N+](=O)[O-])c1	12*	TbREL1 confirm=6
COC(CNC(=O)[C@H](Cc1ccccc1)NC1(C(=O)NC2CCCCC2)CCC1)OC	-3
CCC[C@H]1[C@@H](NC(=O)C2CCCCC2)CC[C@@]23CCCN2C(=O)CCC[C@@H]13	36*	TbREL1 confirm=0
SMILES	TbREL1 inh	others
C#CCOCCOCCOCCNc1nc(N2CCOCC2)nc(N2CCN(C(=O)CCCCCCCCCCNC(=O)[C@@H]([C@H](C)CC)n3cc(CCCCCN)nn3)CC2)n1	13*
N=c1c2c(ccn1CCCc1ccccc1)Oc1ccc3ccccc3c1C2c1ccccc1 (stereo not given)	6
OCCOCCn1c(CCNc2nc(-c3ccc(F)cc3)cs2)nc2cc(C(F)(F)F)ccc21	-4
FC(F)(F)c1ccccc1NC(=S)OCCN1CCCC12CCC(c1ccccc1)CC2 (stereo not given)	5
CCc1ccc(OCCOCCN2CCN(C)CC2)cc1	16*	TbREL1 confirm=8
O=C1CCC[C@H]2C[C@H](NCCc3ccncc3)CC[C@]23CCCN13	5
COc1ccc2c3c([nH]c2c1)C1=NCC[C@]12c1ccccc1N=CN2CC3	0
COc1cccc(CNC(=O)Cn2c(-c3ccccc3)cc(C(C)=O)c2C)c1	1
Cc1ccc(-c2nnc(SCC(=O)NNC(=S)Nc3ccccc3)n2C2CCCCC2)cc1	-12
Cc1ccc(S(=O)(=O)N2CCCC2C(=O)N2CCc3ccccc3C2)cc1C (stereo not given)	0
O=C(Nc1ccc(C(O)(C(F)(F)F)C(F)(F)F)cc1)c1ccc(F)cc1F	2
Cc1cc(Cl)c(OCCCn2cncn2)c(Br)c1	-1
O=C(Cc1ccccc1)NCCN1CCCC1	0
COC(=O)C1=C(C)N(Cc2ccc(C(F)(F)F)cc2)C(=NCc2ccc(OC)cc2)NC1c1ccccc1C(F)(F)F (stereo not given)	17*	TbREL1 confirm=14*
Cc1ccc(SCCC(=O)Nc2c(C)n(C)n(-c3ccccc3)c2=O)cc1	-1
O=C(c1ccccc1-c1nc(-c2ccccc2)no1)N1CCOCC1	-1
CC(C)(N[C@@H](Cc1ccccc1)C(=O)NCCCc1ccccc1)C(=O)NCc1ccccc1	-3
CCC(C)Nc1nc(C)nc2c1nnn2Cc1ccccc1 (stereo not given)	0
CSCCCNC(=O)Cn1nc(Cc2ccncc2)c2ccccc2c1=O	-4
CN(Cc1ccccc1)S(=O)(=O)c1cccc(C(=O)OCc2ccc(C(F)(F)F)cc2)c1	2
COC(=O)C1=C(C)N(Cc2ccccc2)C(=S)NC1c1cccc(Br)c1 (stereo not given)	-5
O=c1c(-c2cccc([N+](=O)[O-])c2)[n+]([O-])c2ccccc2n1O	12*	TbREL1 confirm=4
O=C(CCn1nnc(-c2cccs2)n1)N1CCCCC1	0
COc1ccc(/C(C)=N/NC(=O)Cc2cc(=O)[nH][nH]2)cc1OC	-1
COc1cccc(/C=N/NC(=O)CNC(=O)CCc2ccccc2)c1O	1
SMILES	TbREL1 inh	others
O=C(Cc1csc(N2CCOCC2)n1)N/N=C/c1ccc(O)c(O)c1O	12*	TbREL1 confirm=35*
CC(=O)c1cnc(N(C)C)s1	0
C/C(=N\Nc1cc(N2CCOCC2)nc(C)n1)c1cccc([N+](=O)[O-])c1	12*	TbREL1 confirm=2
CCCC1CCC2(CC1)CCC2OC(=O)Nc1ccc(C)cc1 (stereo not given)	-1
CCc1ccc(NC(=O)C[n+]2cc(-c3ccc(C)cc3)n3c2CCC3)cc1	13*	TbREL1 confirm=14*
CCN1C(=NCc2cccc(Cl)c2)N[C@@H](c2cccc(F)c2)C(C(=O)OC)=C1C	7
COc1ccc(CNC(=O)C2CCCN(c3nc4ccccc4o3)C2)cc1 (stereo not given)	1
Cc1occc1C(=O)NCc1nc(-c2ccc(Cl)cc2)no1	1
COc1ccc(NC(=S)N(CCCN2CCCC2)Cc2cccs2)cc1	-3
O=C(OCc1cn(Cc2ccccc2)nn1)N1CCCC1	0
COc1ccc(C)cc1NC(=O)CSc1nnc(-c2n[nH]c3c2CCC3)n1N	-2
CC(C)CC(O)(CC(C)C)c1cn(C(=O)N(c2ccccc2)c2ccccc2)nn1	-1
CCCCNC(=O)O[C@H]1CC[C@@]23CCCN2C(=O)CCC[C@H]3C1	13*	TbREL1 confirm=-3
O=C(NC1CCCCN(Cc2ccc(Cl)cc2)C1=O)c1ccc(Cl)cc1Cl (stereo not given)	-2
Cc1ccc(NC(=O)C2CCCN2S(=O)(=O)c2cccnc2)cc1C (stereo not given)	5
CC(C)C(N)c1csc(NC(=O)Nc2ccccc2C(C)(C)C)n1 (stereo not given)	13*	TbREL1 confirm=9
COC(=O)CN1CCN(C(=O)c2csc3ccccc23)CC1	1
Cc1ccccc1N1CCN(S(=O)(=O)c2ccc3c(c2)oc(=O)n3C)CC1	-1
CN(C)CCCN(C(=O)c1ccc(S(=O)(=O)N(C)C2CCCCC2)cc1)c1nc2ccc(F)cc2s1	11*	TbREL1 confirm=11
